Bioassay records deposited in PubChem by National Center for Advancing Translational Sciences (NCATS).
Most compounds without a hit are left out; they make up all but 9.9% or so of the library.
MCF10A rereplic: A quantitative high throughput screen for small molecules that induce DNA re-replication in MCF 10a normal breast cells. MCF 10A DNA re-replication, Hoechst nuclear intensity, 48 h. Potency, µM (series often up to 46.1 µM), most hits filed as activators. hit rate 2.9% among 350,000. AID 624296, 2012; further: nearly all actives have a fitted effect of over 50% in size
KB-V1 MDR tox: qHTS assay for MDR1-selective chemotherapeutics: Primary screen using the drug-selected MDR subline cells KB-V1; KB-V1 MDR cells viability, CellTiter-Glo, 72 h; hit rate 3.4% among 400,000; Potency, µM (doses to about 46.1 µM), usual class: cytotoxic; AID 1347076, 2019; further: nearly all actives have a fitted effect of over 60% in size
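Cells of the MDR subline KB-V1 are plated, dosed with compound at multiple concentrations, and incubated 72 h at 37 degrees C; CellTiter-Glo is then added and luminescence read after 10 min.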
KB-3-1 cytotox: qHTS assay for MDR1-selective chemotherapeutics: Primary screen using the parental adenocarcinoma cell KB-3-1; KB-3-1 viability, CellTiter-Glo ATP luminescence, 72 h; Potency, µM (doses to about 46.1 µM), usual class: cytotoxic; hit rate 1.4% among 400,000; AID 1347075, 2019; further: nearly all actives have a fitted effect of over 60% in size
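Parental KB-3-1 viability, qHTS format: 72 h compound exposure, 37 °C; CellTiter-Glo; media-only wells and DMSO plates as controls; concentration-effect fits on corrected data.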
SW480 rereplic: A quantitative high throughput screen for small molecules that induce DNA re-replication in SW480 colon adenocarcinoma cells; SW480 DNA re-replication, Hoechst DNA content imaging, 48 h; AID 624297, 2012; Potency, µM (top dose mostly 46.1 µM), most hits filed as activators; hit rate 1.8% among 340,000; further: nearly all actives have a fitted effect of over 55% in size
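Compounds, transferred as 23 nL by pin tool, were incubated with cells for 48 hr; DNA content per nucleus was then quantified by Hoechst staining and fluorescence plate imaging.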
IL1B secr inh: qHTS for Inhibitors of Inflammasome Signaling: IL-1-beta AlphaLISA Primary Screen; THP-1 LPS/ATP IL-1B secretion, AlphaLISA, 16 h; hits give low values; activity change, % at 57.5 µM; AID 743279, 2014; hit rate 4.7% among 360,000; in the data active means activity change below about -50%; inconclusive means mostly about -30% to -49%
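THP-1 cells pretreated 1 hr with compounds (up to 57.5 uM final), then stimulated with LPS (250 ng/mL final) plus ATP (1.25 mM final); secreted IL-1B measured by AlphaLISA after 16 hr, decreased signal indicating inhibition.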
Hits are given with their value; - = inactive; ? = inconclusive; . = not tested or not shown; [ ] = dose if it differs, or a comment. Unless noted, the call rests on the fitted dose curve; in most records, active means well fitted curve in the direction sought with a large enough effect; inconclusive means small, poorly fitted or top-dose-only effect, or another doubt; inactive means no such curve, though single readings can be large; an effect the other way counts as inactive or inconclusive.

SMILES	MCF10A rereplic	KB-V1 MDR tox	KB-3-1 cytotox	SW480 rereplic	IL1B secr inh
COc1ccc2c(C)cc(SCC(=O)Nc3ncc(Cl)cc3Cl)nc2c1	-	18µM	-	-	-
Cn1nc(-c2ccccc2F)c2cc(C(=O)N3CCN(c4ccccc4F)CC3)sc21	.	5.2µM	?	.	.
O=C(N/N=C/c1ccc(-c2cccc([N+](=O)[O-])c2)o1)c1ccccc1O	?	-	-	?	-
O=C(Nc1ccncc1)c1cccc(S(=O)(=O)N2CCc3ccccc32)c1	-	?	?	?	?
CN1/C(=C/C(=O)c2nc(S(C)(=O)=O)ncc2Cl)C(C)(C)c2ccccc21	?	?	?	12µM	-100
O=C(Nc1cccnc1)c1cccc(S(=O)(=O)N2CCc3ccccc32)c1	-	10.3µM	?	-	-
COc1ccc(CCN2CC(C(=O)NCCc3ccccc3C)CCC2=O)cc1 (centres undefined)	-	-	-	-	-
Cc1cccn2c(=O)c3cc(C#N)c(=NC(=O)c4ccco4)n(Cc4ccco4)c3nc12	-	-	?	-	-
COc1ccc(C(=O)c2cc([N+](=O)[O-])ccc2N2CCOCC2)cc1	?	0.52µM	1.8µM	0.37µM	-
CC(C)NC(=O)C(c1ccc(F)cc1)N(Cc1ccco1)C(=O)CCC(=O)Nc1ccccn1 (centres undefined)	-	-	-	-	-
CCCCn1c(SCC(=O)Nc2cc(C)on2)nc2ccccc2c1=O	-	-	-	-	-
COc1ccc(Cn2c(=O)c3[nH]cnc3n(-c3ccccc3C)c2=O)cc1	16.4µM	?	16.4µM	16.4µM	-
COc1cc(C2CC(=O)Oc3cc(C)c(Cl)c(C)c32)cc(OC)c1OC (centres undefined)	?	-	-	-	-
CC(C)(C)OC(=O)C(C)(C)Sc1nnc(N)s1	-	-	-	-	-
C/C(=N\Nc1nc(Cl)c(Cl)cc1Cl)c1ccc(S(=O)(=O)NCc2ccco2)cc1	?	12µM	?	?	-
COc1ccccc1-c1cn[nH]c1-c1ccc(OCc2ccc(F)cc2)cc1O	?	-	-	-	-52
Cc1cccc(OCC(=O)Nc2ccccc2OCc2cc(=O)n3cc(C)ccc3n2)c1	.	-	-	.	.
Cc1ccc2nc(-c3ccccc3)cc(C(=O)NNC(=O)c3csc(N4CCOCC4)n3)c2c1	-	20.6µM	-	-	-
COc1ccccc1-c1cc(C(=O)Nc2c(C)n(C)n(-c3ccccc3)c2=O)no1	-	-	-	-	-
Fc1ccc(NC(=S)N2CCc3ccccc32)cc1	-	-	-	-	-
Cc1ccc(NC(=O)Nc2ccc3c(c2)OCO3)nc1	?	-	-	?	-
COc1ccc(Nc2ncc(C(=O)N3CCN(c4ccc(F)cc4)CC3)c3ccccc23)cc1	-	?	?	-	-59
Cc1noc(C)c1COC(=O)c1csc2c1CCC(C)C2 (centres undefined)	?	21µM	-	-	-
COc1ccc(CCNCCC(c2ccccc2)c2ccccc2)cc1OC	.	-	?	.	-54.2
CCOC(=O)c1ccc(N(CCC2CO2)S(=O)(=O)c2ccc(C)cc2)cc1 (centres undefined)	-	21µM	-	-	-
SMILES	MCF10A rereplic	KB-V1 MDR tox	KB-3-1 cytotox	SW480 rereplic	IL1B secr inh
CC1(C(=O)NCc2ccco2)Cc2c(-c3cccc(C(F)(F)F)c3)ccnc2O1 (centres undefined)	.	?	6.51µM	.	-
C=CCn1c[n+](CC(=O)c2ccc(Br)s2)c2ccccc21	-	-	-	-	-65
O=S(=O)(c1ccccc1)N1CCC2(CC1)CO2	-	-	?	-	-
COC(=O)C1=C(c2ccccc2)c2ccccc2S(=O)(=O)N1CC(=O)Nc1cccc(C(C)=O)c1	.	-	-	.	.
COc1ccc(OC)c(/C=C/C(=O)Nc2ccc3c(c2)CCC3)c1	-	16µM	-	-	-
C[C@@H](Nc1nc(Cl)nc2nc[nH]c12)c1ccccc1	.	-	-	.	.
Cc1cc(NC(=O)CN(C)S(=O)(=O)c2ccc3c(c2)CCCC(=O)N3)ccc1Br	.	16µM	?	.	.
CCOC(=O)/C(=N\Nc1ccccc1)P(=O)(c1ccccc1)c1ccccc1	-	11.6µM	-	-	.
COc1ccc(C(=O)NCC(c2ccc3c(c2)OCO3)N2CCN(c3ccccc3F)CC2)cc1 (centres undefined)	.	-	-	.	.
Nc1cc(=O)[nH]c(SCc2csc(-c3ccccc3)n2)n1	?	16.4µM	?	-	-
COC(=O)C1=C(C)Nc2c(c(=O)n(C)c(=O)n2C)C1c1cccs1 (centres undefined)	-	-	-	-	-
NNC(=O)c1csc(-c2ncc(C(F)(F)F)cc2Cl)n1	-	?	-	-	-
Cc1ccc2[nH]c(=O)c3cc(C(=O)NCCC(C)C)sc3c2c1	?	-	-	-	-
CCc1ccc2nc(N(CCN(C)C)C(=O)c3ccc4ncsc4c3)sc2c1	?	-	-	-	-75.8
COc1ccc(C(=O)/C=C/C(=O)N(Cc2ccc3c(c2)OCO3)C(C(=O)NC2CCCCC2)c2ccncc2)c(O)c1 (centres undefined)	?	2.06µM	?	?	?
CC[C@@]1(O)C(=O)OCc2c1cc1n(c2=O)Cc2cc3c([N+](=O)[O-])cccc3nc2-1	-	.	.	?	.
Cc1ccc(-c2nnc(N3CCN(C(=O)COc4ccccc4)CC3)c3ccccc23)cc1	?	2.59µM	18.4µM	-	-79.4
Cc1ccc(C(=O)Cn2nnc3c(sc4nc5c(c(-c6ccccc6)c43)CCC5)c2=O)cc1	-	-	-	-	-
O=S1(=O)CC(O)C(N=Nc2c(O)n(Cc3ccccc3)c3ccccc23)C1 (centres undefined)	-	-	-	?	-
CCCCOC(=O)c1ccc(N/C(=N\S(=O)(=O)c2ccccc2)c2ccccc2)cc1	?	-	-	-	-54
COc1ccc(C(=O)CC(=O)C(=O)NCCc2cccc(C)c2)cc1	18µM	?	-	?	-
CC/C(=N\NC(=O)C1CCCC1)c1ccc(Br)cc1	-	-	-	-	-
CCCOc1ccc(Cc2c(O)nc(SC)[nH]c2=O)cc1	-	-	?	-	-
